Assay results: PubChem BioAssay AID1069 (NMMLSC, 2008)
Activity calls are given as the source filed them.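 The calls were made as follows: active = high combined rank on largest and smallest cell-count-weighted shift across three tests, rank score above 45, floors 50 and 25 (some results past the limit were not filed as active); inactive = the rest.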

Experiment: LNCaP granularity increase inducers, single-point recheck – cell-based, side scatter shift, flow cytometry, confirmation (AID 1069);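 also: LNCaP human prostate cancer cells in low-serum medium with charcoal-stripped FBS; percent of cells with raised granularity gated so DMSO controls show 10%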
Settings: LNCaP differentiation, 4 d, stronger effect = higher value

Row | Compound | side scatter shift (at 100 µM) | side scatter shift (side scatter shift, at 10 µM) [%]
1 | Cc1oc(-c2ccc(Cl)cc2)nc1CN1CCC(C(=O)NCc2cccnc2)CC1 | 30% (inactive) | 5.8
2 | COc1cccc(-c2cc(C(=O)N3CCCc4ccccc43)no2)c1 | 22.2% (inactive) | 1.8
3 | COc1ccc(-c2cc(C(F)(F)F)nc(N3CCN(C)CC3)n2)cc1 | 25% (inactive) | 13.6
4 | C=C(C)Cn1c(-c2ccccc2)nc2ccccc21 | 6.3% (inactive) | 4.15
5 | COc1ccc(Cl)cc1N1CCN(CCNC(=O)Nc2ccccc2C)CC1 | 16.7% (inactive) | 3.25
6 | Cc1oc(-c2cccc(Cl)c2)nc1CN1CCC(C(=O)NCc2cccnc2)CC1 | 28.9% (inactive) | 8.3
7 | CC(C)(C)C1CCc2onc(C(=O)Nc3cnn(Cc4ccc(F)cc4)c3)c2C1 (centres undefined) | 25.8% (inactive) | 3.7
